Assay outcomes as filed in PubChem BioAssay.
Wee1 degr inh – blocks degradation of human Wee1 kinase | HeLa Luc-Wee1K328M stability, luciferase luminescence; 100% = proteasome inhibitor MG132 effect | reporter increase, % at 5 µM | 220,000 compounds, 1.2% hits;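 active = activation above the mean of all tested compounds plus 3 SD, set per screening run, cut at about 8.8% in these data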;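 note: cells exposed to compound for 20 h before luminescence read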
Target sequence (P30291 whole entry K328M): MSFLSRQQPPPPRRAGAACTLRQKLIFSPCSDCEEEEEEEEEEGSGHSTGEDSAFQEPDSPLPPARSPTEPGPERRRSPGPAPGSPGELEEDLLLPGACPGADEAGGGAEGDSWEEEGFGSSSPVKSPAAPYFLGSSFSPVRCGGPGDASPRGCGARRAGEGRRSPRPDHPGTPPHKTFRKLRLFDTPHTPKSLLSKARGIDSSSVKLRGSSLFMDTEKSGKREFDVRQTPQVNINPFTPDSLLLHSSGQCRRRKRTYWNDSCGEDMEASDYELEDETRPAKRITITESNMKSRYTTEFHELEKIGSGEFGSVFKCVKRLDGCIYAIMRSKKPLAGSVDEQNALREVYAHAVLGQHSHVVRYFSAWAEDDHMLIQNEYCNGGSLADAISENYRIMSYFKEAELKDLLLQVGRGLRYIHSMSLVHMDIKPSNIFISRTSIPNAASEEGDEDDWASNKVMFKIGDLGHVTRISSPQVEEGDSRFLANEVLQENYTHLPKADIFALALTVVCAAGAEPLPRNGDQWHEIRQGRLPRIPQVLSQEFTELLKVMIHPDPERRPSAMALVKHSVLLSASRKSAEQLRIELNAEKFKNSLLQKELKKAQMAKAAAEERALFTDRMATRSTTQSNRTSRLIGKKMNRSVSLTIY
p97 ATPase inh – inhibitors of human p97 ATPase | P55072 | recombinant p97 ATPase, Kinase-Glo ATP luminescence, 3 h | inhibition, % at 8 µM | 220,000 compounds, 0.42% hits | AID 1481; in the data active = inhibition above about 15%
Redox H2O2 prof – compounds producing H2O2 with reducing agent – biochemical, NIH compound library profiling, artefact control for MLSCN library redox annotation, primary screen. DTT-dependent redox cycling H2O2, phenol red/HRP absorbance; 100% = 100 µM peroxide control, 0% = buffer. activation, % at 10 µM. 200,000 compounds, 0.03% hits;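 active = activation of at least 50% relative to the plate's high and low controls in the primary single-dose screen; inactive = activation below 50%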;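 note: compound incubated with DTT at 0.8 mM final as the reducing agent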
HSV augment – increases HSV replication in cells; AID 1956; 220,000 compounds, 0.005% hits; maximum fold increase; HSV replication augmentation in cells, fold increase; in the data active = maximum fold increase above about 1.5; inconclusive = no clear call, values can overlap the other calls; tested in PC3 cells
Hsp70 act – switches on Hsp70 transcription; HeLa Hsp70 promoter luciferase reporter, luminescence; scaled: vehicle 0, proteasome-inhibitor control 100%; activation, % at 10 µM; 200,000 compounds, 0.04% hits;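 active = activation above the mean across all tested compounds plus 3 SD, cutoff set per campaign, cut at about 5.5% in these data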
Numbers stand for hits; - = inactive; ? = inconclusive; . = no result given. The list is not random: actives were taken first. Their share in the collection is about 1.6%.

SMILES	Wee1 degr inh	p97 ATPase inh	Redox H2O2 prof	HSV augment	Hsp70 act
COc1ccc2oc(C(=O)c3ccccc3)c(N)c2c1	-	-	-	-	-
COc1cccc(-c2cc(C(F)(F)F)n3nc(C(=O)Nc4c(C)n(C)n(-c5ccccc5)c4=O)cc3n2)c1	-	-	-	-	-
O=C(Nc1ccccc1)C1=C[C@@H](c2ccc3c(c2)OCO3)C[C@@H](OCCCCO)O1	.	.	.	-	.
COC(=O)/C=c1/sc2n(c1=O)CCN=2	9.2	-	-	-	-
O=C(CS(=O)(=O)Cc1ccccc1)Nc1ccc2c(c1)OCO2	11	-	-	-	-
O=C(CNS(=O)(=O)c1ccccc1)Nc1ccc2c(c1)OCO2	-	-	-	-	-
COc1ccc(CN(C(C)=O)c2ccccc2C(=O)O)cc1	-	-	.	-	.
COc1ccc(-c2ccc(C(c3c(C)[nH][nH]c3=O)c3c(C)[nH][nH]c3=O)o2)c([N+](=O)[O-])c1	-	15	-	-	-
c1ccc2sc(NCC3CCCO3)nc2c1 (configuration not stated)	9.4	-	-	-	-
COCC(=O)N(C)C1(c2nnnn2CCOC(=O)Nc2ccc(Cl)cc2)CCCC1	-	-	-	-	-
CC(C)Cc1nnc(NC(=O)Cc2ccccc2[N+](=O)[O-])s1	-	-	-	-	-
CCC12CN3CCN(CC(C3)/C1=N\NC(=O)c1ccc(F)cc1)C2	-	-	-	-	-
COc1ccc(-c2nc(C#N)c(NCCN(C)C)o2)cc1	9.1	-	-	-	-
O=C1NC(CCc2ccccc2)C(=O)N1Cc1cccc2ccccc12 (configuration not stated)	-	-	-	-	-
Cc1nc(N2CCN(C)CC2)[nH]c(=O)c1Cc1cccc2ccccc12	-	-	-	-	-
O=C1NCCN1C(=O)c1cccc(Cl)c1	12	-	-	.	-
CC(C)(C)c1[nH]nc2c1C(c1cccnc1)C(C#N)=C(N)O2 (configuration not stated)	9.9	-	-	-	-
C/C(=N\NC(=O)Cc1cccn1C)c1ccc([N+](=O)[O-])cc1	-	-	.	-	.
CCNC(=S)NCc1ccc2c(c1)OCO2	-	-	-	-	-
CN(CC(=O)Nc1ccc(N2CCOCC2)cc1)C(=O)CC(c1ccccc1)c1ccccc1	10	-	-	-	-
O=C(NCCCn1ccnc1)c1cccc(S(=O)(=O)Nc2ccccc2F)c1	-	-	-	-	-
Cc1ccc(S(=O)(=O)N2CCN(C(=O)N3CCOCC3)C2c2ccc(N(C)C)cc2)cc1 (configuration not stated)	14	-	-	-	-
CCc1ccc(OCCNC(=O)c2ccc(S(=O)(=O)N(C)C)cc2)cc1	9.9	-	-	-	-
CCc1cc2cc(C(=O)Nc3ccc(F)cc3)sc2s1	-	-	-	-	-
Cc1cccc(Cc2cnc(N3C(=N)SC(C)C3=O)s2)c1 (configuration not stated)	9.6	-	-	-	-
SMILES	Wee1 degr inh	p97 ATPase inh	Redox H2O2 prof	HSV augment	Hsp70 act
CC(C)N1CCN(Cc2cccn2-c2cccnc2)CC1CCO (configuration not stated)	9.6	-	-	-	-
COc1ccc(-c2nc(C#N)c(NCCc3ccccc3)o2)cc1	-	-	-	-	-
CCCC(=O)NC(c1cccs1)c1cc([N+](=O)[O-])c2cccnc2c1O (configuration not stated)	-	-	-	-	-
CCOC(=O)Cc1ncccc1C(=O)Nc1ccc(Oc2ccccc2)cc1	-	-	-	-	-
CN1C(=C2C(=O)OC(C)(C)OC2=O)Sc2ccccc21	8.8	-	-	-	-
CCn1cc(C2=NC(c3ccccc3)CO2)c2ccccc21 (configuration not stated)	39	-	-	-	-
NC(=O)CC[C@@H]1NC(=O)[C@H](CO)NC(=O)c2cc([N+](=O)[O-])cc(I)c2NCCC[C@@H](C(N)=O)NC(=O)[C@H](Cc2ccc(O)cc2)NC1=O	-	18	-	-	-
CCN(CC)CCCN(Cc1cc2cc(OC)c(OC)cc2[nH]c1=O)C(=O)Nc1ccccc1	9.9	-	-	-	-
O=C(/C=C/c1cccnc1)c1cc(F)ccc1O	-	-	.	-	.
COc1ccc(-c2nn(-c3ccccc3)cc2/C=N/n2cnnc2)cc1OC	9.3	-	-	-	-
O=C1NCCN1C(=O)C12CC3CC(CC(C3)C1)C2	9.1	-	-	-	-
CCSc1ccccc1C(=O)N1CCN(Cc2ccc3c(c2)OCO3)CC1	-	-	-	-	-
Cc1ccc(S(=O)(=O)Nc2ccc(N(C)S(=O)(=O)c3ccc(C)cc3)cc2)cc1	10	-	.	-	.
C=CCNc1ncnc2sc(SC)nc12	10	-	.	-	.
CC(C)c1nc(SCC(=O)Nc2cccc(S(N)(=O)=O)c2)n[nH]1	10	-	-	-	-
CCc1ccc2oc(=O)cc(CN3CCN(c4ccc(F)cc4)CC3)c2c1	11	-	-	-	-
O=S(=O)(c1cnccc1N1CCN(/N=C/c2ccc(Cl)cc2)CC1)N1CCCCC1	-	-	-	-	-
CCn1cc(C2=NC(C)CO2)c2ccccc21 (configuration not stated)	-	-	-	-	-
O=C(NCCNc1ccc([N+](=O)[O-])cc1)c1cccc(Br)c1	9.4	-	-	-	-
Cn1c(=O)c2c(nc(NCc3ccc4c(c3)OCO4)n2Cc2ccccc2Cl)n(C)c1=O	-	-	-	-	-
O=C(COc1ccccc1[N+](=O)[O-])N/N=C/c1ccc(O)c([N+](=O)[O-])c1	-	-	-	-	-
CSc1ccc(S(=O)(=O)Nc2ccc(S(=O)(=O)Nc3ccc(C)cc3)cc2)cc1	-	-	-	-	-
COc1ccc(-c2nnc(CSc3nc4ccccc4c(=O)n3CC(C)C)o2)cc1OC	-	-	-	-	-
CC(C)NC(=O)c1cc2c(s1)CCCC2	8.9	-	-	-	-
O=C(NC(=S)N1CCN(C/C=C/c2ccccc2)CC1)c1ccco1	9.6	-	-	-	-
SMILES	Wee1 degr inh	p97 ATPase inh	Redox H2O2 prof	HSV augment	Hsp70 act
C=CCn1c(=O)n(CCC#N)c(=O)n(CCC#N)c1=O	-	-	-	-	-
Cc1ccc(/C=N/NC(=O)c2ccccn2)o1	-	-	-	-	-
Cc1ccc(NS(=O)(=O)N(C)C)cc1	9.8	-	-	-	-
Cc1cc(C)nc(SCc2ccc(C(=O)N/N=C/c3cccc(O)c3O)cc2)n1	-	15	-	-	-
COC(=O)Cc1c(C)c2c(OCc3nn[nH]n3)cc(C)cc2oc1=O	-	-	-	-	-
O=C1C=CC(=O)N1c1ccc(Sc2ccc([N+](=O)[O-])cc2)cc1	16	-	.	-	.
O=C1CC(C(=O)Nc2ccc(F)c(Cl)c2)N=C(N2CCCCC2)N1 (configuration not stated)	-	-	-	-	-
c1ccc(-c2noc(-c3cccc4ccccc34)n2)nc1	9.1	-	-	-	-
O=c1c2ccccc2ncn1CCOCCOc1cccc(Br)c1	-	-	-	-	-
